{"source": "paper PMC4102417", "data": [{"test_system": "murine 3T3 fibroblasts", "assay": "primary screen, percent viability or growth; higher = less effect of the substance", "protocol": "Similarly, for measuring the cytotoxicity concentration (CC50) for 3T3 fibroblast cells, cultures were incubated with drugs for 72 hours and developed using Alamar Blue (Alamar Biosciences Inc, Sacramento, CA) as previously described.", "units": {"Mammalian (3T3) cell % growth at 10 uM": "%"}, "values": [{"smiles": "CC(=O)OC1CC2C(C)(C)C(=O)C=CC2(C)C2CCC3(C)C(=CC(=O)OC3c3ccoc3)C12C", "note": "(stereo not drawn)", "Mammalian (3T3) cell % growth at 10 uM": 56.1}, {"smiles": "Clc1ccc2c(c1)C(N1CCNCC1)=Nc1ccccc1O2", "Mammalian (3T3) cell % growth at 10 uM": 98}, {"smiles": "CN1CCC(=C2c3ccccc3Sc3ccccc32)CC1", "Mammalian (3T3) cell % growth at 10 uM": 98.5}, {"smiles": "Oc1ccc(/C=C\\c2cc(O)cc(O)c2)cc1", "Mammalian (3T3) cell % growth at 10 uM": 24.8}, {"smiles": "CCC(=C(c1ccccc1)c1ccc(OCCN(C)C)cc1)c1ccccc1", "Mammalian (3T3) cell % growth at 10 uM": 97}, {"smiles": "COc1ccc2c(c1)OC/C(=C/c1ccc(OC)c(O)c1)C2=O", "Mammalian (3T3) cell % growth at 10 uM": 8.8}, {"smiles": "COc1ccc2cc1Oc1ccc(cc1)C[C@H]1c3c(cc4c(c3Oc3cc5c(cc3OC)CCN(C)[C@@H]5C2)OCO4)CCN1C", "Mammalian (3T3) cell % growth at 10 uM": 33.1}, {"smiles": "CC1CCC2(NC1)OC1CC3C4CCC5CC(O)CCC5(C)C4CCC3(C)C1C2C.Cl", "note": "(stereo not drawn)", "Mammalian (3T3) cell % growth at 10 uM": 100}, {"smiles": "COC(=O)C1=C(C)NC(C)=C(C(=O)OC)C1c1ccccc1[N+](=O)[O-]", "Mammalian (3T3) cell % growth at 10 uM": 1.7}, {"smiles": "CN(C)CC/C=C1/c2ccccc2Sc2ccc(Cl)cc21", "Mammalian (3T3) cell % growth at 10 uM": 97.1}, {"smiles": "COC(=O)[C@H]1[C@H]2C[C@@H]3c4[nH]c5cc(OC)ccc5c4CCN3C[C@H]2C[C@@H](OC(=O)c2cc(OC)c(OC)c(OC)c2)[C@@H]1OC", "Mammalian (3T3) cell % growth at 10 uM": 100}, {"smiles": "CC1(C)C(=O)C=CC2(C)C1=C(O)C(=O)C1(C)C2CCC2(C)C(c3ccoc3)CC3OC321", "note": "(stereo not drawn)", "Mammalian (3T3) cell % growth at 10 uM": 25.5}, {"smiles": "Nc1ccn([C@@H]2O[C@H](CO)[C@@H](O)[C@@H]2O)c(=O)n1", "Mammalian (3T3) cell % growth at 10 uM": 48.4}, {"smiles": "COC(=O)C1(C)CCC2(C)CCC3(C)C4=CC=C5C(=CC(=O)C(O)=C5C)C4(C)CCC3(C)C2C1", "note": "(stereo not drawn)", "Mammalian (3T3) cell % growth at 10 uM": 0.6}, {"smiles": "CC(C1OC(C)(C)C(O)C1O)C1CCC2(C)C3=CCC4C(C)(C)C(=O)CCC4(C)C3CCC12C", "note": "(stereo not drawn)", "Mammalian (3T3) cell % growth at 10 uM": 92.7}, {"smiles": "CC(=O)Oc1cc2c(c(C)c1OC(C)=O)CC=C1C2(C)CCC2(C)C3CC(C)(C(=O)O)CCC3(C)CCC12C", "note": "(stereo not drawn)", "Mammalian (3T3) cell % growth at 10 uM": 0.6}, {"smiles": "CCC1(O)C(=O)OCc2c1cc1n(c2=O)Cc2cc3cc(O)ccc3nc2-1", "note": "(stereo not drawn)", "Mammalian (3T3) cell % growth at 10 uM": 23.9}, {"smiles": "CC(=O)O[C@]1(C(C)=O)CC[C@H]2[C@@H]3C=C(Cl)C4=CC(=O)CC[C@]4(C)[C@H]3CC[C@@]21C", "Mammalian (3T3) cell % growth at 10 uM": 97.4}, {"smiles": "CN1CCCC(n2nc(Cc3ccc(Cl)cc3)c3ccccc3c2=O)CC1.Cl", "note": "(stereo not drawn)", "Mammalian (3T3) cell % growth at 10 uM": 95.1}, {"smiles": "COC1C=CC23c4cc5c(cc4CN(CC2O)C3C1)OCO5", "note": "(stereo not drawn)", "Mammalian (3T3) cell % growth at 10 uM": 36.2}, {"smiles": "CC(=O)OC1CCC2(C)C3=C(CCC2C1(C)C)C1(C)CCC(C(C)CCC=C(C)C)C1(C)CC3", "note": "(stereo not drawn)", "Mammalian (3T3) cell % growth at 10 uM": 87.6}, {"smiles": "COc1cc(OC)c2c(=O)c(OC)c(-c3ccc(OC)c(OC)c3)oc2c1", "Mammalian (3T3) cell % growth at 10 uM": 43.3}, {"smiles": "CCCC(C(=O)OCCN(CC)CC)(c1ccccc1)c1ccccc1", "Mammalian (3T3) cell % growth at 10 uM": 100}, {"smiles": "CC12CCC3C(CCC4CC(O)CCC43C)C1CCC2=O", "note": "(stereo not drawn)", "Mammalian (3T3) cell % growth at 10 uM": 100}, {"smiles": "COc1cc2nc(N3CCN(C(=O)c4ccco4)CC3)nc(N)c2cc1OC.Cl", "Mammalian (3T3) cell % growth at 10 uM": 70.7}, {"smiles": "O=c1[nH]c2ccccc2n1C1CCN(CCCC(c2ccc(F)cc2)c2ccc(F)cc2)CC1", "Mammalian (3T3) cell % growth at 10 uM": 8.1}, {"smiles": "C=C1C(=O)C23C(O)C1CCC2C12COC3(O)C(O)C1C(C)(C)CCC2O", "note": "(stereo not drawn)", "Mammalian (3T3) cell % growth at 10 uM": 0.2}, {"smiles": "O=c1cc(-c2ccccc2)oc2cc(O)c(O)c(O)c12", "Mammalian (3T3) cell % growth at 10 uM": 4.9}, {"smiles": "C=CC(C1=CC(=O)C=CC1=O)c1ccccc1", "note": "(stereo not drawn)", "Mammalian (3T3) cell % growth at 10 uM": 97.5}, {"smiles": "CC(Cc1cccc(C(F)(F)F)c1)NCCOC(=O)c1ccccc1", "note": "(stereo not drawn)", "Mammalian (3T3) cell % growth at 10 uM": 96.6}, {"smiles": "CCN(CC)Cc1cc(Nc2ccnc3cc(Cl)ccc23)ccc1O", "Mammalian (3T3) cell % growth at 10 uM": 24.4}, {"smiles": "C=CC(C1=CC(=O)C(OC)=CC1=O)c1ccc(O)cc1", "note": "(stereo not drawn)", "Mammalian (3T3) cell % growth at 10 uM": 94.8}, {"smiles": "COc1cccc(O)c1O", "Mammalian (3T3) cell % growth at 10 uM": 1.2}]}]}
